Assay [1] can be described thus: Nuclear factor erythroid 2-related factor 2/antioxidant responsive element (Nrf2/ARE) small molecule agonists: qHTS cell viability counter screen in human keratinocytes (AID 1919968; active means well fitted curve in the direction sought with a large enough effect in the repeat runs; an effect the other way counts as inactive or inconclusive; further: nearly all actives have a fitted effect of over 55% in size; further: potency means the concentration at half of the fitted maximal effect). The method in brief: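 Cells of the KeratinoSens line were plated at 1,500 per well and left for 5 h before compound transfer from DMSO stocks. After a 23 h incubation (37 C, 5% CO2), CellTiter-Fluor was added. Signal was taken as fluorescence intensity 1 h later.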

Assay [2] in a line: Nuclear factor erythroid 2-related factor 2/antioxidant responsive element (Nrf2/ARE) small molecule agonists: luciferase reporter gene qHTS assay in human keratinocytes (AID 1919969). Further: nearly all actives have a fitted effect of over 35% in size. A general note: Reporter assays use an easily measured gene product as a stand-in for the process of interest.
The target of assay [3] is Gonadotropin-releasing hormone receptor (Homo sapiens) (UniProt P30968). Kind of assay: Human gonadotropin-releasing hormone receptor (GnRHR) small molecule agonists, calcium flux assay in GnRHR-HEK293 cells (AID 1920063). Further: nearly all actives have a fitted effect of over 35% in size. The method in brief: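 Compounds dissolved in DMSO are pin-transferred onto dye-loaded GnRHR-HEK293 cells, which were seeded 18 h before at 37 C/5% CO2. Calcium signal is read as fluorescence intensity at 1 s intervals for 3 min.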
Sequence of Gonadotropin-releasing hormone receptor (Homo sapiens) (P30968 whole entry, looked up): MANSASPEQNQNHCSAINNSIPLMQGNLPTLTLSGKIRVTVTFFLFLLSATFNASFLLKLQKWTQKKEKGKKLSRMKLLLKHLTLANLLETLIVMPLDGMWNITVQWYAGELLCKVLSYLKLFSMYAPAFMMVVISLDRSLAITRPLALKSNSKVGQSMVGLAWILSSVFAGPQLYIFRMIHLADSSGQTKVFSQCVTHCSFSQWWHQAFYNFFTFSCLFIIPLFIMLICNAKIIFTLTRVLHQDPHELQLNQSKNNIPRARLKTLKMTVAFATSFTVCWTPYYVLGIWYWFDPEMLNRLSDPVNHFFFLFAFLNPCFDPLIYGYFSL
For orientation: A change in cytosolic calcium serves as a functional read-out for many receptors and channels.

Assay [4] addresses KiSS-1 receptor (Homo sapiens) (UniProt Q969F8). Put plainly: Human kisspeptin (KISS1R) small molecule agonists, calcium flux assay in KISS1R-HEK293 cells (AID 1920064; active means well fitted curve in the direction sought with a large enough effect in the repeat runs; an effect the other way counts as inactive or inconclusive). Summed up: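 Cell line: HEK293, stable human KISS1R. Dye loading 1 h at 37 C after 18 h culture. Read: kinetic fluorescence, 480/540 nm, 3 min at 1 s intervals.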
Assay [5] can be described thus: p53 small molecule agonists, cell-based qHTS assay with human liver microsomes: qHTS cell viability counter screen (AID 1963579). Further: nearly all actives have a fitted effect of over 45% in size. Further: potency means the concentration at half of the fitted maximal effect. Summed up:
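p53RE-bla cells (4,000/well) were pre-incubated 5 h at 37 C, then given compounds in DMSO plus human liver microsomes (0.5 mg/mL final) and NADPH (0.5 mg/mL final) for 16 h at 37 C. Viability was read by CellTiter-Glo luminescence.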

A short description of assay [6]: p53 small molecule agonists, cell-based qHTS assay with rat liver microsomes: qHTS cell viability counter screen (AID 1963580). Further: nearly all actives have a fitted effect of over 45% in size. The method in brief:
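Cytotoxicity counter screen: intracellular ATP read by CellTiter-Glo luminescence in the p53 reporter wells. HCT-116 p53RE-bla cells were treated for 16 h at 37 C alongside rat liver microsomes and NADPH, each 0.5 mg/mL final.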
For orientation: qHTS replaces the single test concentration by a dilution series.

The target of assay [7] is 5-hydroxytryptamine receptor 2A (Homo sapiens) (UniProt P28223). Put plainly: 5-hydroxytryptamine receptor 2A (HTR2A) small molecule agonists, cell-based qHTS assay (AID 1963587). Further: nearly all actives have a fitted effect of over 30% in size. Summed up: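 Kinetic calcium-flux fluorescence (2 min, 1 sec intervals) after compound addition in agonist mode. HTR2A-CHO cells were cultured 18 h, then dye-loaded 1 h at 37 C.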
Sequence of 5-hydroxytryptamine receptor 2A (Homo sapiens) (P28223 whole entry, looked up): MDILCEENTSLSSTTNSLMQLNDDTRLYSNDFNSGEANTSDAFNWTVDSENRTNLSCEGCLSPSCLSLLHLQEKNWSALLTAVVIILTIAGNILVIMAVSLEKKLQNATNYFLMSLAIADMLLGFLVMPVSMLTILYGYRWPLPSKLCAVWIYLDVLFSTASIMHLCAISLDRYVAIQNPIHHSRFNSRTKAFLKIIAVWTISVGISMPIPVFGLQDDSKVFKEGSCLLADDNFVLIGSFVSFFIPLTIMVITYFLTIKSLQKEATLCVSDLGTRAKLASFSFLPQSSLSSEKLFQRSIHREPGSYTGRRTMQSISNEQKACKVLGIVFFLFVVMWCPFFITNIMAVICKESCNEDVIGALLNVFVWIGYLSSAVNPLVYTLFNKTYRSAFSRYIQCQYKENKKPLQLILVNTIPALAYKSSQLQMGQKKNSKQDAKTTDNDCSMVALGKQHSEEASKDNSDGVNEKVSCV
Assay [8] deals with Muscarinic acetylcholine receptor M1 (Homo sapiens) (UniProt P11229). Put plainly: Cholinergic receptor muscarinic 1 (CHRM1) small molecule antagonists, cell-based qHTS assay (AID 1963588). Further: nearly all actives have a fitted effect of over 40% in size. Further: potency means the concentration at half of the fitted maximal effect. The method in brief: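 Compounds were tested at 15 concentrations in three independent runs. Dye-loaded CHRM1-CHO cells were exposed 5 min at room temperature before stimulation by acetylcholine added at 50nM. Intracellular calcium was read kinetically on FDSS for 3 min.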
Sequence of Muscarinic acetylcholine receptor M1 (Homo sapiens) (P11229 whole entry, looked up): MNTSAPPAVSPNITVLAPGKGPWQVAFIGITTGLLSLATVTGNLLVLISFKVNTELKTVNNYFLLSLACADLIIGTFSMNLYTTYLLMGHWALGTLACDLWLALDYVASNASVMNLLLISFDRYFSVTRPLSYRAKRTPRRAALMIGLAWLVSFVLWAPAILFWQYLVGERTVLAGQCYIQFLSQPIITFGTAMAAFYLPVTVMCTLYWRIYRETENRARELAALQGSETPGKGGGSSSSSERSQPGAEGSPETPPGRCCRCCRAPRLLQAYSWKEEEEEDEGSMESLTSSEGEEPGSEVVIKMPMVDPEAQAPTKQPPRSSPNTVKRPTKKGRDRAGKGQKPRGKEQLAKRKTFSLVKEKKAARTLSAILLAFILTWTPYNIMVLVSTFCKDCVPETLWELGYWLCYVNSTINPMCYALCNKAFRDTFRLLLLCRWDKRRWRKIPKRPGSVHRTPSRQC

The target is the same in assay [9]. Put plainly: Cholinergic receptor muscarinic 1 (CHRM1) small molecule agonists, cell-based qHTS assay (AID 1963589). Further: nearly all actives have a fitted effect of over 35% in size. Summed up: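 Homogeneous fluorescence calcium flux, agonist mode. Human M1-expressing CHO cells; compound dosed at 15 concentrations, three independent runs; signal sampled every 1 sec.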
Assay [10] can be described thus: cAMP Responsive Elements (CRE) small molecule agonists, cell-based qHTS assay (AID 1963590). Summed up:
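HEK 293T cells stably bearing CRE-bla were plated at 2,000 cells per well and rested 18 h. Compounds, positive controls or DMSO were added for 3 h at 37 C. LiveBLAzer B/G substrate was then loaded for 2 h at room temperature.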

Assay [11] addresses Beta-2 adrenergic receptor (Homo sapiens) (UniProt P07550). Put plainly: Adrenergic beta2 receptor (ADRB2) small molecule antagonists, cell-based qHTS assay (AID 1963592). Further: series mostly up to about 92 µM; nearly all actives have a fitted effect of over 50% in size. The method in brief:
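Assay format: CHO-ADRB2 cells, 18-20hr seeding at 37C/5% CO2, then compound plus 1nM isoproterenol agonist mix for 0.5hr RT. Homogeneous time-resolved fluorescence cAMP detection after 1hr, expressed as 665/615 nm ratio.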

The target is the same in assay [12]. Put plainly: Adrenergic beta2 receptor (ADRB2) small molecule agonists, cell-based qHTS assay (AID 1963593).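 Further: CHO cells stably overexpressing human ADRB2.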 The method in brief:
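CHO cells stably over-expressing ADRB2 were plated overnight at 37C, then dosed with compounds plus a stimulation mix containing 100uM IBMX and 25uM Ro-20-1724 for 0.5hr at room temperature. cAMP was measured by HTRF competition, 1hr.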

In assay [13] the target is D(2) dopamine receptor (Homo sapiens) (UniProt P14416). Kind of assay: Dopamine D2 receptor (DRD2) small molecule agonists, cell-based qHTS assay (AID 1963594). Further: nearly all actives have a fitted effect of over 35% in size. Summed up:
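cAMP accumulation in DRD2-HEK293 cells measured by HTRF after 1 h detection; compounds added 10 min before NKH477 (200nM […]) forskolin-analogue stimulation, 30 min at room temperature, with Ro20-1724 present at 0.1 mM final.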

Assay [14] shares this target. Kind of assay: Dopamine D2 receptor (DRD2) small molecule antagonists, cell-based qHTS assay (AID 1963595; active means well fitted inhibition curve with a large enough effect in the signal ratio in the repeat runs, with a control signal flat; the % refers to the signal ratio). The method in brief:
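Readout: HTRF cAMP, cAMP-d2 competing with cellular cAMP for anti-cAMP cryptate, read after 1 h. Cells: DRD2-HEK293. Conditions: 0.1 mM Ro20-1724, 12 nM quinpirole, 200 nM NKH477, 30 min RT.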

The nature of assay [15]: G protein-coupled receptor (GPCR) small molecule agonists, calcium flux assay: HEK293 wild type cell line counter screen (AID 1920065). The method in brief: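 Tox21 10K compounds, 15 concentrations each in triplicate, pin-transferred in DMSO onto dye-loaded cells; kinetic read at 480/540 nm for 3 min, 1 s intervals.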
Assay [16] in a line: p53 small molecule agonists, cell-based qHTS assay with rat liver microsomes (AID 1963578). The method in brief:
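p53RE-bla cells were exposed to compounds together with rat liver microsomes (0.5 mg/mL final) and NADPH (0.5 mg/mL final) for 16 h at 37 C, then read by LiveBLAzer beta-lactamase fluorescence after 2 h at room temperature.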

The target in assay [17] is 5-hydroxytryptamine receptor 2A (Homo sapiens) (UniProt P28223). Kind of assay: 5-hydroxytryptamine receptor 2A (HTR2A) small molecule antagonists, cell-based qHTS assay (AID 1963586). Further: nearly all actives have a fitted effect of over 45% in size. Further: potency means the concentration at half of the fitted maximal effect. Summed up: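 CHO cells stably expressing human HTR2A were plated for 18 h at 37 C, then loaded with calcium dye for 1 h. Compounds were preincubated 5 min at room temperature before DOI (4 nM solution) was added. Kinetic fluorescence was read for 3 min.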

A short description of assay [18]: p53 small molecule agonists, cell-based qHTS assay: qHTS cell viability counter screen (AID 1963581). Further: nearly all actives have a fitted effect of over 45% in size. The method in brief:
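ATP content measured by luminescence in HCT-116 p53RE-bla cells treated 16 h at 37 C, same wells as the reporter screen.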

A short description of assay [19]: cAMP Responsive Elements (CRE) small molecule antagonists, cell-based qHTS assay (AID 1963591; active means well fitted inhibition curve with a large enough effect in the signal ratio in the repeat runs, not every such curve was filed as active; the % refers to the signal ratio). Summed up: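 First, CRE-bla HEK293T cells settled 18 h at 37 C. Next, compound and 0.25 uM final NKH477 were applied for 3 h. Last, LiveBLAzer B/G substrate was loaded for 2 h at room temperature.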

The structures appear in SMILES notation. Unmarked numbers belong to inactive results. Results filed as inconclusive are left out. Activity calls are given as the source filed them. Unless noted, the call rests on the fitted dose curve.

This is an account of results in PubChem BioAssay (Tox21).
On the % scale 0 is the no-effect control and ±100 the full control effect.

Sequence of Beta-2 adrenergic receptor (Homo sapiens) (P07550 whole entry, looked up): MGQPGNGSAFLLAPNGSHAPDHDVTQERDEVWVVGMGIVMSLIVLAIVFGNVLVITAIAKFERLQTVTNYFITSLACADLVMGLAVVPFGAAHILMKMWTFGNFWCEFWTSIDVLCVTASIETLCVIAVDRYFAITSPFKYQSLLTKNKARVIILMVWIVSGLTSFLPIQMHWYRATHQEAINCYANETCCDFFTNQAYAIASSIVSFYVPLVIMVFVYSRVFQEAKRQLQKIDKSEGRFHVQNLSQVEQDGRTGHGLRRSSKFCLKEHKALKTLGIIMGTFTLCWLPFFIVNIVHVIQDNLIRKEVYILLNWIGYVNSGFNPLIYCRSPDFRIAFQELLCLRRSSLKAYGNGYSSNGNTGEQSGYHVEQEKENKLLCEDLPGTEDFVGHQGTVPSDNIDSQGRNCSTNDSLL
Sequence of KiSS-1 receptor (Homo sapiens) (Q969F8 whole entry, looked up): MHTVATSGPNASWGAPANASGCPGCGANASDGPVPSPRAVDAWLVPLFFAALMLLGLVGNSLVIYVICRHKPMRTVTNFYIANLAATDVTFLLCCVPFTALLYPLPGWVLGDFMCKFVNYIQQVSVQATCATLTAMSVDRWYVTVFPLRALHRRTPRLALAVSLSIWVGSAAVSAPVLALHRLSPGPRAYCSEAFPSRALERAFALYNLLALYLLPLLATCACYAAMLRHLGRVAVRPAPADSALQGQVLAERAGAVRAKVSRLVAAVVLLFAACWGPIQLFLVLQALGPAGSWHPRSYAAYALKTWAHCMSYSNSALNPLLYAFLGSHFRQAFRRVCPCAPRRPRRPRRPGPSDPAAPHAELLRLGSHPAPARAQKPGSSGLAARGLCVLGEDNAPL
Sequence of D(2) dopamine receptor (Homo sapiens) (P14416 whole entry, looked up): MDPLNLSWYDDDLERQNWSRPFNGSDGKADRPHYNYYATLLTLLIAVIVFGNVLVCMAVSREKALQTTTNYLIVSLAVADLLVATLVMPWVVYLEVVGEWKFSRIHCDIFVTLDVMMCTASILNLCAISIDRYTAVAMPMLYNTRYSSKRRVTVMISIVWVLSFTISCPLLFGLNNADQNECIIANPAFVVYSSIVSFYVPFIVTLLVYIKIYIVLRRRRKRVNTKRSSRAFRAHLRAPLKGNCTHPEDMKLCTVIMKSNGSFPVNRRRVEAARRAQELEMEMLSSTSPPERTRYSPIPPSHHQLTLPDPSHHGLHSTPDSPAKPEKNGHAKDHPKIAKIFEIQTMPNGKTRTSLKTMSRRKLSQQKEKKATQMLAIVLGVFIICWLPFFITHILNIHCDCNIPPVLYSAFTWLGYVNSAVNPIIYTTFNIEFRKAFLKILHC

Regarding `N=C(N)N1CCc2ccccc2C1`, the figures for the activity change, negative = cytotoxicity in [1], in assay [5] and in [6] were 2.9% [at 8.39 µM], -1.79% [at 5.99 µM] and 0.465% [at 5.99 µM], respectively. For the same compound, the activity, positive = activation in [2] is -4.04% [at 8.39 µM]. The activity change in [3] was 0.504% [at 5.22 µM, stronger effect = higher value]. Besides, the activation was -0.218% [at 6.97 µM] in [4]; -10.3% [at 7.02 µM] in [7]; 0.312% [at 6.97 µM] in assay [9]; 0.166% [at 8.39 µM] in assay [10]; 9.27% [at 8.39 µM] in assay [12]; 22% [at 8.39 µM] in assay [13]. Moreover, the activity, negative = inhibition in assay [8] is -1.92% [at 5.58 µM]. Also, the activity change, negative = inhibition in assay [11] is -8.55% [at 8.39 µM]; in assay [14], 16.9% [at 8.38 µM].

For `CC=O`, the Potency in assay [1] is 28.6 µM (active); in assay [5], 47.9 µM (active); in [8] it was 3.5 µM (active). Also, the Potency entry in [2], in assay [3], in assay [15], in [16], in assay [17] and in [9] was “inactive” in each case. Besides, the Potency entry in assay [11] and in [14] was “inactive” throughout.

Consider `CC(=O)N(CC(O)CO)c1c(I)c(C(=O)NCCO)c(I)c(C(=O)NCC(O)CO)c1I` (stereo not drawn), for which the Potency entry in [1], in assay [2], in assay [3], in assay [4], in assay [5] and in [6] was “inactive” throughout. Moreover, the Potency result in assay [18], in assay [17], in assay [7], in assay [8], in [10] and in assay [19] was “inactive” throughout. Also, the Potency result in assay [12], in assay [13] and in [14] was “inactive” each time.

As for `CC(C)C(C)C`, the Potency entry in [1], in assay [2], in [3], in assay [4], in [5] and in assay [6] was “inactive” throughout. For the same compound, the Potency entry in assay [18], in assay [17], in assay [10], in assay [19], in assay [13] and in assay [14] was “inactive” in each case.

On to `c1ccc(-c2nc[nH]c2-c2ccccc2)cc1`, for which the Potency entry in [1], in [2], in assay [3], in assay [4], in assay [5] and in assay [6] was “inactive” in each case. In addition, the Potency entry in assay [7], in [8], in [10], in assay [19], in [11] and in [12] was “inactive” throughout. Besides, the Potency entry in [13] and in assay [14] was “inactive” each time. Moreover, the Potency in assay [17] is 3.65 µM (active).

Consider `O=C(O)CNC(=O)CNC(=O)CNC(=O)CSC(=O)c1ccccc1`, for which the Potency result in assay [1], in [2], in assay [3], in [4], in assay [5] and in [6] was “inactive” in each case. In addition, the Potency entry in assay [18], in assay [17], in assay [7], in assay [8], in assay [9] and in assay [10] was “inactive” throughout. The Potency entry in assay [19], in assay [11], in [12], in assay [13] and in [14] was “inactive” each time.

For the compound `C/C(C=O)=C\c1ccccc1`, the Potency entry in assay [1], in [2], in assay [3], in [4], in assay [6] and in assay [18] was “inactive” throughout. Moreover, the Potency entry in [17], in assay [8], in [9], in assay [10], in assay [19] and in assay [11] was “inactive” each time. The Potency result in assay [13] and in [14] was “inactive” in each case.

For `C=C(C)CS(=O)(=O)O`, the Potency entry in [1], in assay [2], in assay [3], in assay [4], in assay [5] and in [6] was “inactive” in each case. In addition, the Potency result in assay [18], in assay [17], in assay [7], in assay [8], in [9] and in assay [10] was “inactive” in each case. In addition, the Potency result in [19], in assay [11] and in [14] was “inactive” throughout.
